From PubChem BioAssay
Most compounds without a hit are left out; they make up all but 6.1% or so of the library.
DRD3 antagonist: qHTS of D3 Dopamine Receptor Antagonist: qHTS | 360,000 tested, 2.5% active | AID 652054, 2013 | D3R cells, DiscoveRx beta-arrestin luminescence, antagonist mode; hits give low values | D(3) dopamine receptor (Homo sapiens), P35462 | max response, negative = inhibition, %; in the data active = max response below about -50%; inconclusive = no clear call, values can overlap the other calls; note: % is set by controls: 0 for no effect and ±100 for the full control effect
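Cells expressing the human receptor were seeded at 1500 cells/well, incubated overnight at 37 degrees C in 5% CO2, then exposed to library compounds with dopamine controls for 90 minutes at 37 degrees C before luminescent detection.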
D1 antag: Antagonist of Human D 1 Dopamine Receptor: qHTS; HEK293 TREx D1 cells, calcium flux, dopamine EC80; hits give low values; activity change, negative = inhibition, % at 10 µM; 360,000 tested, 3.2% active; AID 504652, 2011; in the data active = activity change below about -30%; note: % is set by controls: 0 for no effect and ±100 for the full control effect
Target sequence (P21728 whole entry, looked up): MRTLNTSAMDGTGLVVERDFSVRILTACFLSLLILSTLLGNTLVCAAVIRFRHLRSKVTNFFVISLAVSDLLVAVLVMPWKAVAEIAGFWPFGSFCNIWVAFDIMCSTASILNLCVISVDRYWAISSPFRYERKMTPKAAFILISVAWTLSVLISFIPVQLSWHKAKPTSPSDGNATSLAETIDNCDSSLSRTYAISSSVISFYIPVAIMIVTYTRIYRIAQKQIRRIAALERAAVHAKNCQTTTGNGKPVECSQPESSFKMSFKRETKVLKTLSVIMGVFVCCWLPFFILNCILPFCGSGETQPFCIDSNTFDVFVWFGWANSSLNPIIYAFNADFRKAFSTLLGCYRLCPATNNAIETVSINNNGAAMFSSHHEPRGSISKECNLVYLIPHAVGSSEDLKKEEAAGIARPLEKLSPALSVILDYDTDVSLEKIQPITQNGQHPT
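Compound effects on dopamine-evoked calcium signalling were measured in tetracycline-induced HEK293 Trex D1 cells. Dopamine at EC80 followed a 180 s compound pre-read, and fluorescence was tracked kinetically for 180 s more.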
D1 PAM: Potentiators of Human D1 Dopamine Receptor: qHTS; D(1A) dopamine receptor (Homo sapiens), P21728; HEK293 TREx D1 cells, calcium flux, dopamine EC20 potentiation; potentiation, % at 10 µM; 360,000 tested, 0.036% active; AID 504651, 2011; in the data active = potentiation above about 30%; note: 0% is about no effect
D1 ag: Allosteric Agonists of the Human D1 Dopamine Receptor: qHTS | 360,000 tested, 1% active | AID 504660, 2011 | HEK293 T-REx D1 cells, calcium flux, agonist mode | activation, % at 2 µM | D(1A) dopamine receptor (Homo sapiens), P21728; in the data active = activation above about 30%; note: 0% is about no effect
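Inducible HEK293 T-REx D1 cells, force-coupled to calcium signalling, were plated at 4000 cells/well with tetracycline and held overnight at 30 C. After no-wash calcium dye loading, compound-evoked calcium rise over 180 s flagged agonists.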
D3 ag: qHTS of D3 Dopamine Receptor Agonist: qHTS; D3R DiscoveRx beta-arrestin cells, luminescence, 90 min; max activation, %; 410,000 tested, 0.58% active; in the data active = max activation above about 30%; note: 0% is about no effect
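Agonist mode: compounds and dopamine controls were applied to plated cells for 90 min at 37 degrees C after an overnight attachment at 1500 cells/well. Luminescent read-out followed 30 - 60 minutes at room temperature with DiscoveRx detection reagent.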
Numbers without * were called inactive; u = inconclusive; x = not tested or not shown.

SMILES	DRD3 antagonist	D1 antag	D1 PAM	D1 ag	D3 ag
O=C(CSc1nc(O)c(-c2ccccc2)c(=O)[nH]1)N1CCOCC1	3.7	3.9	1.8	4.3	2.9
COc1ccc(OC)c(-c2cc(C(=O)NCc3ccco3)no2)c1	-54.1*	-33.5*	-16.2	3.2	-27.4
Cc1cc(OCC(=O)Nc2c(C(C)C)cccc2C(C)C)no1	-0.5	x	x	x	-1.2
CC(C)(CCC(=S)N1CCOCC1)c1ccccc1	9.4	x	x	x	0.4
FC(F)(F)c1cccc(-c2nc3nc(Cl)c(Cl)nc3[nH]2)c1	-4.1	-35.2*	-7.7	32.9*	2.7
COc1cccc(S(=O)(=O)N2CCN(S(=O)(=O)c3ccc4c(c3)OCCO4)CC2)c1	x	15.5	-3.0	1.8	x
CCC(=O)c1ccccc1OCCCN1CCC(Cc2ccccc2)CC1	-102.1*	-18.6	-6.7	16.3	-25.2
N#CC1=C(N)Oc2cc(O)c(Cl)cc2C1c1ccccc1F (centres undefined)	54.7	0.5	14.8	165.6*	2.2
COc1ccc(C)c2sc(N3CCN(C(=O)c4ccco4)CC3)nc12	x	x	2.4	-4.1	1.3
CC/C(C)=N/Nc1ccc(S(=O)(=O)N2CCCC2)cc1[N+](=O)[O-]	-5.5	-47.5*	-1.1	2.0	-9.3
CCCC(=O)Nc1ccc(C(=O)n2ccc(C)n2)cc1	-14.9	3.7	0.9	6.8	-5.7
CCOc1ccc2nc(N3CCC(C(=O)NCCCN4CCOCC4)CC3)sc2c1	-16.9	3.9	0.8	1.1	5.1
Cc1cccc(-c2noc(CCCC(=O)NC3CCCC3)n2)c1	9.8	-10.8	-1.6	10.4	7.3
COc1ccc([C@H]2CC(=O)C=C(c3cccc4c3sc3ccccc34)C2)cc1OC	4.2	-36.4*	-3.6	5.7	12.7
CC(C)Cc1nc(C(N)=O)c2[nH]c(=O)n(-c3ccc(F)cc3)c2n1	2.9	6.2	-1.7	1.3	1.8
COc1ccc(NC(=O)CC2SC(=NCC3CCCO3)NC2=O)cc1 (centres undefined)	-8.7	-46.9*	-10.8	3.1	-0.7
O=C(NC1CC(=O)N(c2ccccc2)C1)c1ccc(S(=O)(=O)N2CCCCC2)cc1 (centres undefined)	x	x	-0.5	6.7	4.5
OCCC1CN(Cc2ccc(Oc3ncccn3)cc2)CCN1Cc1ccc(F)c(F)c1 (centres undefined)	-72.3*	-1.9	-5.3	0.8	-18.4
Cc1ccc(S(=O)(=O)n2nc(OC(=O)c3cccs3)cc2N)cc1	u	4.4	-10.4	21.6	-1.3
Cc1ccc(C)c(N=Nc2ccc(O)c3ncccc23)c1	u	-71.2*	-8.2	-0.5	-5.9
COc1ccc2c(c1OC)CN1CCc3cc4c(cc3[C@@H]1[C@@H]2O)OCO4	-117.3*	-66.1*	-11.8	-1.7	-98.9
COc1ccc(C2(CNC(C)=O)CCOCC2)cc1OC	23.1	-35.1*	x	1.6	3.9
COc1ccc(CNC(=O)c2cc(=O)c3cc(C)ccc3o2)cc1	-1.0	-36.2*	-1.9	9.2	-0.8
CCc1ccc(-n2c(=O)c3cccnc3n2CC(=O)NCc2ccc(F)cc2)cc1	x	-36.3*	-6.2	7.3	1.5
COc1ccc(NC(=O)C2(C)CCN2Cc2csc3ccccc23)cc1OC (centres undefined)	51.3	x	x	x	16.5
SMILES	DRD3 antagonist	D1 antag	D1 PAM	D1 ag	D3 ag
CCCN1C(=O)S/C(=C/c2ccc(N3CCOCC3)o2)C1=O	-13.4	-21.4	10.8	103.2*	7.9
O=C1c2cccc3c([N+](=O)[O-])ccc(c23)C(=O)N1O	48.3	-8.2	2.7	3.3	2.3
O=S(=O)(Nc1cc(Cl)ccc1-n1cncn1)c1cc(Br)ccc1Br	16.6	-33.3*	-10.3	21.5	9.6
Cc1ccc(NC(=O)c2ccc3c(=O)n4nc(Nc5ccccc5C)sc4nc3c2)cc1C	x	-2.3	-2.5	-0.1	6.5
C/C(=N/Nc1ccccc1[N+](=O)[O-])c1ccc([N+](=O)[O-])cc1	-4.0	10.1	7.0	0.5	2.8
CCC(=NNc1ccc([N+](=O)[O-])cc1[N+](=O)[O-])c1ccccc1	-15.9	x	x	x	-7.8
Cc1ccc(S(=O)(=O)N2CCC(C(=O)N[C@@H](Cc3ccccc3)C(=O)O)CC2)cc1	-8.7	12.3	1.9	0.9	37.1*
CCn1c(C(=O)NCCCN2CCc3ccccc3C2)cc2sccc21	-73.3*	-6.1	-7.1	1.7	-54.0
CN(C(=O)c1ccc2c(=O)n3c(nc2c1)CCCCC3)c1cccc(Cl)c1	u	18.7	4.4	-2.6	-26.4
CC(=O)Nc1cccc(NC(=O)CSc2ccc(-c3sc(-c4ccccc4)nc3C)nn2)c1	x	3.0	-4.5	4.5	-0.1
O=C(Cn1ccc(NC(=O)OCc2ccccc2)nc1=O)NCCN1CCOCC1	-13.7	x	1.5	-3.4	-6.0
CCCCn1cc([N+](=O)[O-])nc1C	-20.2	-5.5	-1.4	2.1	-5.6
O=C(NCCCN1CCN(c2ccc(F)cc2)CC1)c1sc2ncccc2c1-n1cccc1	x	-37.3*	-4.0	-0.8	-15.2
O=C(C1=NN(c2ccccc2)C2C(=O)N(c3ccc(Cl)cc3)C(=O)C12)c1ccccc1 (centres undefined)	22.7	-14.1	7.2	192.3*	9.3
Cc1oc(-c2ccc(C(=O)NCc3ccccc3Cl)cc2)nc1CN1CCc2ccccc21	x	3.6	1.6	2.5	0.4
OC(COc1ccc2cc(Br)ccc2c1)CN1CCN(c2ccccn2)CC1 (centres undefined)	8.1	-6.4	15.6	-0.9	227.3*
COc1cccc(COC(=O)C2CCN(S(=O)(=O)c3ccc(F)cc3)CC2)c1OC	-14.3	-9.1	-6.0	30.8*	3.3
C=CS(=O)(=O)c1ccc(Oc2ccc(S(=O)(=O)C=C)cc2)cc1	-91.4*	-16.9	-11.4	21.9	-31.9
CCSc1nc2c(c(=O)[nH]c(=O)n2C)n1CC(O)COc1ccc(Cl)cc1 (centres undefined)	x	16.5	-3.4	-2.7	-10.8
COc1ccc(Cl)cc1NC(=O)CSc1nnc2[nH]c(=O)cc(C)n12	x	x	-0.2	-2.1	-22.4
COc1ccc(C2=CC(c3ccc(C)cc3)n3nnnc3N2)cc1 (centres undefined)	-18.3	10.6	7.2	7.5	31.9*
C[C@@H]1CN([C@@H](C)CO)S(=O)(=O)c2ccc(C#CC(C)(C)O)cc2O[C@H]1CN(C)C(=O)C1CCCCC1	35.4	x	x	x	10.5
N/C(=N/OC(=O)c1cccc([N+](=O)[O-])c1)c1cccc([N+](=O)[O-])c1	-53.1*	-17.3	-1.4	1.9	-5.2
